# The whole screen tested about 69,000 compounds, of which about 8,600 (12%) showed an effect of 50% or more. For the sample, strong results were picked, then their nearest neighbours and some compounds at random.
# System: Plasmodium berghei
# Test: Screen against P. berghei liver stage (PbLuc), transformed with Luciferase, at 10uM
# Format: functional, HepG2
# Details: tested at 10 uM
row,SMILES,INHIBITION
1,CC(C)NC(=O)c1ccc2c(c1)C1(CCN(C(C)C)CC1)C(=O)N2,-25.1%
2,O=C(c1cscn1)N1CCN2C[C@H](OCc3cccnc3)C[C@H]2C1,33%
3,NC(=O)N1Cc2nccn2CC(Cn2ncccc2=O)C1 (stereo unspecified),61.9%
4,COc1cc(NC(=O)NCc2nccn2C)ccc1Br,50.8%
5,NC(=O)CCC1CCCN(c2ccc3ccc(F)cc3n2)C1 (stereo unspecified),-65.4%
6,Cc1ncsc1CN(Cc1ccccc1)Cc1ncc[nH]1,46.6%
7,CCN(CC)Cc1ccc(C(=O)N2CCCCC2Cn2cccn2)o1 (stereo unspecified),19.5%
8,Cc1ccc(CN2CCC3(CC(=O)N(c4cccc(F)c4)C3)C2)o1 (stereo unspecified),12%
9,CN(CCCNC(=O)c1ccccc1OCC(N)=O)CC(F)(F)F,-52.1%
10,CN(CC1CCCCC1)C(=O)c1ccc(-n2ncc(C#N)c2N)cc1,52.7%
11,O=C(N[C@@H]1CCC[C@@H](N2CCOCC2)[C@@H]1O)c1cc2ccccc2[nH]1,-3.31%
12,Cc1c[nH]nc1C1CCCN1Cc1ncc[nH]1 (stereo unspecified),-12.3%
13,Cc1cccc(N2CCN(C(=O)NC(C)c3nncn3C)CC2)c1C (stereo unspecified),-48.4%
14,O=C(CN1C(=O)CCNC1=O)N1CCOC(c2ccc(Cl)c(Cl)c2)C1 (stereo unspecified),-52.2%
15,Cc1cc(C(=O)Nc2cccn(Cc3ccccc3)c2=O)no1,-85.8%
16,COc1ccc(CNC(=O)NC(C)(C(=O)O)c2ccco2)cc1F (stereo unspecified),53.9%
17,Cc1cccc(OCC(O)CN2CCC(c3ccn[nH]3)CC2)c1 (stereo unspecified),42%
18,Cc1cc(C(=O)N2CC[C@H]3[C@H](C[C@@H](CN4CCCC4)N3C)C2)c(C)o1,39.5%
19,CN(C)CCC(Nc1nc(N)nc2c1CCNCC2)c1ccccc1 (stereo unspecified),68.5%
20,O=C(O)c1ccc(COc2cccc(Cl)c2)s1,8.49%
21,Oc1cc(CN2CCC(O)(Cn3ccnc3)CC2)nc2ccc(F)cc12,62.8%
22,COCc1cnc2n1CCN(C(=O)c1cnc3ccccc3c1)C2C (stereo unspecified),11.3%
23,CNc1nc2cn(Cc3ccc(Cl)cc3)c(=O)c-2c[nH]1,-14.7%

row,SMILES,INHIBITION
1,CN(Cc1cccc2ncccc12)C(=O)CCn1ccc(=O)[nH]c1=O,30.9%
2,Cc1ccccc1N1CCCN(C(=O)CCCS(N)(=O)=O)CC1,21.6%
3,Cc1nc(C)n(C2CCCN(C(=O)c3sccc3C)C2)n1 (stereo unspecified),-19.6%
4,CSc1nc2ncc3c(=O)n(CCN4CCCCC4)ccc3n2n1,51%
5,O=C(O)c1cccnc1CN1CCCCC1CCc1cccc(O)c1 (stereo unspecified),41.2%
6,Cc1cnc(CCN(C)C(=O)c2ccc(O)nc2C)s1,60.2%
7,CCc1ncc(C(=O)N2CCCN(C3CCCC3)CC2)cn1,43.6%
8,CCc1ccc(C2NCCc3cc4c(cc32)OCCO4)cc1 (stereo unspecified),51.5%
9,CCN1Cc2ccccc2CC2(CCN(C(=O)N(C)C)CC2)C1=O,36.5%
10,CC(C)c1noc(CN2CCOCC2C)n1 (stereo unspecified),17.5%
11,CN1C[C@@H](O)[C@]2(CCN(C(=O)c3ccccc3)C2)S1(=O)=O,8.61%
12,CC(C)NC(=O)N1C[C@@H](F)[C@@H](OCc2nc3ccccc3o2)C1,58.5%
13,Nc1nc(CN2CCOC(Cn3cccn3)C2)nc2ccccc12 (stereo unspecified),1.75%
14,CN(C)c1cc2c(nn1)CCN(C(=O)c1cc3c(s1)CCCC3)C2,-2.13%
15,CCN1C(=O)CCC12CCC(NC(=O)NCc1cccnc1)CC2 (stereo unspecified),25.8%
16,COc1ccc(C(=O)C2CCCN(Cc3cnn(C)c3C)C2)c(OC)c1 (stereo unspecified),14.3%
17,CCc1nc(CN2CCCC2C(=O)NC)cs1 (stereo unspecified),49%
18,Cc1cc(Cc2ccc(S(=O)(=O)N3CCOCC3)cc2)c(=O)[nH]n1,19.8%
19,CN(CCc1ccncc1)C(=O)c1sccc1OC(F)F,-2.97%
20,COc1ccccc1CCN1CCCC(CN(C)Cc2cc(C)n[nH]2)C1 (stereo unspecified),36.8%
21,CN(Cc1nnc(C2CC2)o1)C1CCCN(c2cccnn2)C1 (stereo unspecified),-9.76%
22,CCOc1cccc(C(=O)N2C[C@@H]3CC[C@H]2CN(C(=O)C2CCC2)C3)c1,27.6%
23,CCc1cnccc1C(=O)NC1CCN(C(=O)OC)CC1,-7.16%

row,SMILES,INHIBITION
1,Cn1cnc2c1CCN(Cc1csc(C3CCCCC3)n1)C2,33.3%
2,CNc1ccc(CC2CCCN(C(=O)c3c(C)noc3C)C2)nn1 (stereo unspecified),21.9%
3,CSc1nc(N)cc(N2C[C@H]3CC[C@@H](C2)N(CC2CC2)C3=O)n1,-65%
4,CCS(=O)(=O)CCCN1CCSCC1c1ccc(Cl)cc1 (stereo unspecified),56.5%
5,CNC(=O)c1ccc(CNC(=O)c2ccc(Cl)cc2F)cc1,-8.675%
6,Cc1cc(CN(C)CC2CCCN(CCc3ccc(Cl)cc3)C2)[nH]n1 (stereo unspecified),86.6%
7,COCCC(=O)N(CCC#N)c1ccc(C)c(C)c1,27%
8,Cc1ccc2c(c1)C1(CC2)CCN(c2nncs2)CC1,56.8%
9,CC(C)CCNC(=O)c1csc(NC2CC2)n1,-70.8%
10,Nc1ncnc2[nH]c(N3CCCCC3)nc12,4.12%
11,CC(C)N1[C@H](CN2CCCC2)C[C@@H]2CN(C(=O)c3ccoc3)CC[C@@H]21,15.9%
12,O=C(NCc1cn2c(n1)CN(CC1CCOCC1)CC2)C1CCC1,60.2%
13,COC(=O)c1cccc(C(=O)N(C)Cc2ccsc2)c1,13.8%
14,CNC(=O)c1c[nH]nc1C1CCCN1c1ncccn1 (stereo unspecified),23.9%
15,Cc1ccc(C(=O)N2CC[C@H]3[C@H]2CCN3CC2CCOCC2)cc1F,67.2%
16,Cc1nccc(N(C)Cc2ncc(-c3ccccc3C(=O)O)s2)n1,1.635%
17,Cc1nc2c(c(N[C@@H](CO)C(N)=O)n1)Cc1ccccc1OC2,-13.4%
18,CSCC(=O)N1CCCC(CO)(CC2CC2)C1 (stereo unspecified),41.2%
19,CNC(=O)[C@@H]1CC[C@@H]2[C@@H](CCN2Cc2ccccc2F)O1,0.804%
20,CCOC(=O)c1ccccc1NC(=O)CN(C)Cc1ccccc1Cl,68.9%
21,COCCN1CCn2cc(CN(C)Cc3ccco3)nc2C1,73%
22,CC(C)CN1CC[C@@H]2[C@H](CC1)N(C(=O)c1ccccc1)CCS2(=O)=O,36.9%
23,Cc1nncn1CCNC(=O)C(C)(C)c1cccc(Cl)c1,24.3%

row,SMILES,INHIBITION
1,CC(C)c1cc(NC(=O)CN2CCNC(=O)C2)on1,20.6%
2,CCN(CC)C(CNCc1cc(F)cc(F)c1)c1ccco1 (stereo unspecified),34.1%
3,CCCOCCCNc1nccc(-c2cn(C)nc2C)n1,-49.8%
4,CCN(Cc1nonc1C)C(=O)Cn1nc(C(F)(F)F)cc1C1CC1,28.89%
5,c1coc(CN2C[C@@H]3OCCN(CCN4CCCC4)[C@@H]3C2)c1,36.4%
6,Cc1noc(C)c1-c1ccc(C2CCCN2C(=O)c2cccnn2)nc1 (stereo unspecified),31.6%
7,CN1CCN(c2ccc3ccc(C(=O)N4CCCCO4)cn23)CC1,-12.4%
8,CCN1CCN(C2CCN(Cc3nc(CCOC)no3)CC2)C1=O,19.4%
9,CCOc1ccc(C(=O)Nc2c(C)nc3cccc(C)n3c2=O)cc1,-14.7%
10,O=C(NCc1cccnc1N1CCCC(O)C1)c1ccsc1 (stereo unspecified),74.3%
11,CN1CCN(Cc2ccccc2CNC(=O)c2ccc(Cl)cc2F)CC1,55.4%
12,Cc1cc(C)c(CNC(=O)N2CCOC(c3ccccc3)C2)c(=O)[nH]1 (stereo unspecified),31.9%
13,Cc1cnn(CC2CCCCN2CC(=O)NCc2ccccn2)c1 (stereo unspecified),-4.74%
14,COCC1CCN(c2nc(C(C)(C)C)nc3c2cnn3C)C1 (stereo unspecified),50.1%
15,Cc1ncccc1CNCC1CCc2nnc(C(C)C)n2C1 (stereo unspecified),29.8%
16,c1ccc2nc(N3CCCCC3)c(NCc3nnc4n3CCC4)nc2c1,0.897%
17,CC(C)CCN1Cc2c(C(=O)O)ncn2-c2ccccc2S1(=O)=O,31.8%
18,O=C(Nc1ccccc1OCCc1ccccn1)N1CC[C@@H](O)C1,-48.1%
19,c1cncc(CN2CCCC(c3nnc(-c4cnccn4)o3)C2)c1 (stereo unspecified),-22.6%
20,O=C1CCCCN1CCCC(=O)N1CCC2(CC1)[C@H](O)C[C@@H]2O,26.8%
21,CC1c2ncc(COc3cccnc3)n2CCN1Cc1cnn(C)c1 (stereo unspecified),34%
22,CCC(C)NC(=O)c1sccc1-n1cnnn1 (stereo unspecified),-5.22%
23,CCCC(C)CS(=O)(=O)NCc1cccnc1OC (stereo unspecified),1.94%

row,SMILES,INHIBITION
1,OCCC1CN(c2ncnc3[nH]cnc23)CCN1Cc1cccs1 (stereo unspecified),53.7%
2,CC(C)C(=O)N1CCCC1C(=O)Nc1ccc(F)c(F)c1 (stereo unspecified),21.7%
3,CC(=O)N1CCC(c2n[nH]cc2-c2ccnc(N)c2)C1 (stereo unspecified),37.5%
4,NS(=O)(=O)c1cnc(NCC2(c3ccccc3)CCC2)s1,9.37%
5,O=C(NC1CCCC1)N1C[C@H]2CN(c3ccccn3)C[C@@]2(C(=O)O)C1,6.27%
6,COCC(=O)N1CC(c2n[nH]cc2C)C1,-41.1%
7,Cc1cnc(CN2CCC(N(C)Cc3nnc(C4CC4)n3C)C2)cn1 (stereo unspecified),27.5%
8,CC1=CC[C@@H]2CN(C(=O)c3ccc(-c4nnn(C)n4)cc3)C[C@@H]2C1,35.8%
9,O=C(CN(C1=NCCCC1)c1ccccc1)c1ccc(OC(F)F)cc1,30.8%
10,CC(C)n1nc(CN(C)C)c2c1CN(CC1CC1)CC2,20.1%
11,NCC(=O)N1CCC(c2cccc(Oc3ccccc3)n2)CC1,75.9%
12,CC(=O)N1CCN(CCOc2ccc(F)cc2)CC(C(N)=O)C1 (stereo unspecified),12.3%
13,Cc1c(C(C)NC2CCN(C(C)C)CC2)cnn1-c1ccc(F)cc1F (stereo unspecified),46.9%
14,COc1ncccc1C(=O)N1CCCC1c1c(C)nn(C)c1Cl (stereo unspecified),-23.9%
15,Cc1nc(COCc2nc3c(o2)CN(C(=O)c2ccc[nH]2)C3)cs1,-13.9%
16,Cc1ncsc1CN1C[C@H](C(=O)NCC2CC2)[C@@H]2CCO[C@@H]2C1,24.9%
17,O=C(c1ccc(C2CCCN2C(=O)c2ccc[nH]2)s1)N1CCSCC1 (stereo unspecified),-32.2%
18,Cc1cncc(Oc2ccc(CN)cc2)n1,60.5%
19,Cc1cc(C(=O)N2C[C@@H]3C(CN(C)CCc4ccccn4)[C@@H]3C2)c(C)o1 (stereo partly specified),41.5%

# — ChEMBL document CHEMBL4513216, “Probing the Open Global Health Chemical Diversity Library for Multistage-Active Starting Points for Next-Generation Antimalarials” (ACS Infect Dis, 2020)
